# Assay results as given in the supplement of paper PMC10849652.
# About 7,900 targets were measured; listed, in parts, are those with a hit and a random draw of the rest. About 0.6% of all pairs of compound and target were hits. Values without a mark were called inactive.
# Columns and labels:
# Experiment in all cases: log2 fold change, soluble protein after heating vs DMSO (PISA); higher = thermal stabilisation; K562 cells, 10 uM, 30 min; active = over 0.2 and 3.5 SD of the protein, either way, in both replicates (recomputed)
# [1] = compound: NC(=O)Nc1cc(-c2cccc(F)c2)sc1C(=O)N[C@H]1CCCNC1
# Method in brief: (§1)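 Quantification of soluble protein used TMTpro 16plex LC-MS/MS, with channel sums equalised. Samples were the supernatant after 21,000xg for 90 min of pooled aliquots from K562 cells (2×10^6 cells/mL) treated with 10 μM compound for 30 min, heated for 3 min over 48°C-58°C, and extracted in PBS with 0.5% NP-40 at 4°C. Values, from duplicates, describe thermal stability against control samples on a log2 fold-change scale.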
# [2] = compound: NC(=O)c1cnc(N[C@@H]2CCCC[C@@H]2N)nc1Nc1cccc(-n2nccn2)c1
# Method in brief: as §1
# [3] = compound: NC1(c2ccc(-c3nc4ccn5c(=O)[nH]nc5c4cc3-c3ccccc3)cc2)CCC1
# Method in brief: as §1
# [4] = compound: NCC(=O)Nc1ccc(-n2nc(C(F)(F)F)cc2-c2ccc3c(ccc4ccccc43)c2)cc1
# Method in brief: as §1
# [5] = compound: Nc1ccccc1NC(=O)c1ccc(CNC(=O)OCc2cccnc2)cc1 [entinostat]
# Method in brief: as §1
# [6] = compound: O=C(CCCCCCC(=O)Nc1ccccc1)NO [vorinostat]
# Method in brief: as §1
# [7] = compound: O=C(CCCCCCNC(=O)c1cnc(N(c2ccccc2)c2ccccc2Cl)nc1)NO [citarinostat]
# Method in brief: as §1
# [8] = compound: O=C(O)c1ccc2c(c1)nc(Nc1cccc(Cl)c1)c1ccncc12 [silmitasertib]
# Method in brief: as §1
# [9] = compound: O=C1NC(=O)C(c2cnc3ccccn23)=C1c1cn2c3c(cc(F)cc13)CN(C(=O)N1CCCCC1)CC2
# Method in brief: as §1
# [10] = compound: c1cc(OCCN2CCCCC2)cc(-c2n[nH]c3ccc(-c4nnc[nH]4)cc23)c1
# Method in brief: as §1
# [11] = compound: c1cn2cc(-c3ccc4cn[nH]c4c3)nc(Nc3ccc(N4CCOCC4)cc3)c2n1 [entospletinib]
# Method in brief: as §1
# UniProt Q9NQI0, sequence (Q9NQI0 whole entry, looked up): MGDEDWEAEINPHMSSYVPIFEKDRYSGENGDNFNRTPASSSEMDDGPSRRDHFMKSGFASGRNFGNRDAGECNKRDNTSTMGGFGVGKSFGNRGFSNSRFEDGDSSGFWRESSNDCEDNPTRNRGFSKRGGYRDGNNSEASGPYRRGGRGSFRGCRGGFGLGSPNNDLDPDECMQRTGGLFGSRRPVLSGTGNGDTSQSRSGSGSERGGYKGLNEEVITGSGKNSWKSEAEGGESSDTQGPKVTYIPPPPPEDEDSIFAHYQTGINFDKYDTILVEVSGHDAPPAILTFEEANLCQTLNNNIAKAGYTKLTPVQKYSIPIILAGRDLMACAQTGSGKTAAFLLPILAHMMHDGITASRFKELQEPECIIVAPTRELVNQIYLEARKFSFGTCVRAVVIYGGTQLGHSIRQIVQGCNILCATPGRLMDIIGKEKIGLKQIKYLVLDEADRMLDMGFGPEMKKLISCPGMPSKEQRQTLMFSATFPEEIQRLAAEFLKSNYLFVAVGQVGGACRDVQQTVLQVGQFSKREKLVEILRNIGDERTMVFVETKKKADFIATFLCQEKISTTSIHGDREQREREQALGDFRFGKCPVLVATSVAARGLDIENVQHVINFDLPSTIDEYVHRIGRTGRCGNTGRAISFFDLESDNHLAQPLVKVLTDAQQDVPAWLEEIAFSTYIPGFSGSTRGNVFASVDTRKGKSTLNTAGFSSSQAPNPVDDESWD
# UniProt P11182, sequence (P11182 whole entry, looked up): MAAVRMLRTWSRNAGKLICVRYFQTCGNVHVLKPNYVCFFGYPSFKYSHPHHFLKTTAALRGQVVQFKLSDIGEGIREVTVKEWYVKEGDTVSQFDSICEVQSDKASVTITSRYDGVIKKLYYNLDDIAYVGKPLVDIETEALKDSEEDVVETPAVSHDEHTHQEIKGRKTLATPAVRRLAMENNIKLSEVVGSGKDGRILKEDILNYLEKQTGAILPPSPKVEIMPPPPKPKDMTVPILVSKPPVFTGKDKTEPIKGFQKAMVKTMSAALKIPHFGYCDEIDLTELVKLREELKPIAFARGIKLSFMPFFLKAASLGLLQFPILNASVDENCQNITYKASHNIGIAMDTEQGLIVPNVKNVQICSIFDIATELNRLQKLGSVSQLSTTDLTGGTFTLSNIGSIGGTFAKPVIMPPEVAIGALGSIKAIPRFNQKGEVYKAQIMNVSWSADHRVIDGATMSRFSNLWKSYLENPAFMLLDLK
# UniProt Q16531, sequence (Q16531 whole entry, looked up): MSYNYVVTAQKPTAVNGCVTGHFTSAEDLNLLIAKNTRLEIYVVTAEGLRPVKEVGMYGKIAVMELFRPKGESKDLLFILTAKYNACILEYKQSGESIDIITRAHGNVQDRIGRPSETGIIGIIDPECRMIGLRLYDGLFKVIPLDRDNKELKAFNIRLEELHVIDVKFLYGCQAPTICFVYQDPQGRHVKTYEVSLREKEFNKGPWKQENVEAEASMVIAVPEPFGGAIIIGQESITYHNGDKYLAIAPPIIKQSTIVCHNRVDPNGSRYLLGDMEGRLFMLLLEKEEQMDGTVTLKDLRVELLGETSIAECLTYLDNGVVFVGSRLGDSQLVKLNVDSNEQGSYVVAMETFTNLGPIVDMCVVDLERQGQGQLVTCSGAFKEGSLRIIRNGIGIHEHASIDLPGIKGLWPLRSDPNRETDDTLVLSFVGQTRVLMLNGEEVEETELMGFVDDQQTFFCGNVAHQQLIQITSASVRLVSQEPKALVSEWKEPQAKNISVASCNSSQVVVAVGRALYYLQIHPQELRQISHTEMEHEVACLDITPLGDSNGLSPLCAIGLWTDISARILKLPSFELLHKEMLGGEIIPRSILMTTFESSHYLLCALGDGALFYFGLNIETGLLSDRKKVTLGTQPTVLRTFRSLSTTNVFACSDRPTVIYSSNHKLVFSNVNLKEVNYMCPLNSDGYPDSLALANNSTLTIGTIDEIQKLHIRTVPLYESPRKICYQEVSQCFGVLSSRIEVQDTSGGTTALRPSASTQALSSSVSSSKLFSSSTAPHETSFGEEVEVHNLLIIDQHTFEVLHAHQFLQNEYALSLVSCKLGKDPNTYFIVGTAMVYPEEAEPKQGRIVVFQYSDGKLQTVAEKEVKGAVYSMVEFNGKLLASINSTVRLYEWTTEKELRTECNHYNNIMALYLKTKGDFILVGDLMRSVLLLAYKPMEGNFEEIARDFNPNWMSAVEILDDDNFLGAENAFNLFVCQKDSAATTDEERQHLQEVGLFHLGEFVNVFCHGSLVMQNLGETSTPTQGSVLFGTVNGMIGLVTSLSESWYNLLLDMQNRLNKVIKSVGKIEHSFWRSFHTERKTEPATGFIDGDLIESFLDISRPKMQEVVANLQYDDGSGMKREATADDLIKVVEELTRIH
# UniProt Q01780, sequence (Q01780 whole entry, looked up): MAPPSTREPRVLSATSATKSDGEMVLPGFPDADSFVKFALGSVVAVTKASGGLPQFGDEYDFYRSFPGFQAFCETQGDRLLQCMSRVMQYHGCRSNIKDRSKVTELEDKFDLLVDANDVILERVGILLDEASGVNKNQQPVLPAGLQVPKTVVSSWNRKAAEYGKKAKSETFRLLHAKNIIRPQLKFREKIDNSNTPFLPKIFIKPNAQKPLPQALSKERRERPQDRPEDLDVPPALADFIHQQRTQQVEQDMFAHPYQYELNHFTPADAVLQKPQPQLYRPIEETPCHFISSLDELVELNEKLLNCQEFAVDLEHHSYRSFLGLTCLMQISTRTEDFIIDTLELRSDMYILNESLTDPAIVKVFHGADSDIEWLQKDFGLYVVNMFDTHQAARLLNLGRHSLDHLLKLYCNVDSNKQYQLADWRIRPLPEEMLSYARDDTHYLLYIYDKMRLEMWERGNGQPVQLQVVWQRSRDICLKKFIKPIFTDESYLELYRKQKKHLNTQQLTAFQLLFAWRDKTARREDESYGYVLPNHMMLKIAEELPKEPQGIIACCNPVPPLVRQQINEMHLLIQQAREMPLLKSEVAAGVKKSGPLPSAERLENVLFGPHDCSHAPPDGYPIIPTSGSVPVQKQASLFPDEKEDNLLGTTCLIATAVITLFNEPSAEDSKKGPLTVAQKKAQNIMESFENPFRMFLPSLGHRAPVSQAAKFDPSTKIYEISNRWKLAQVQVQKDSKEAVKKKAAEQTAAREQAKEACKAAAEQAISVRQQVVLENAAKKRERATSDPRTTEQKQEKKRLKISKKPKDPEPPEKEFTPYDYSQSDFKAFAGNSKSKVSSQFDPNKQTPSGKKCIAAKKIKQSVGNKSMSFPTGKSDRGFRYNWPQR
# UniProt Q9BPY3, sequence (Q9BPY3 whole entry, looked up): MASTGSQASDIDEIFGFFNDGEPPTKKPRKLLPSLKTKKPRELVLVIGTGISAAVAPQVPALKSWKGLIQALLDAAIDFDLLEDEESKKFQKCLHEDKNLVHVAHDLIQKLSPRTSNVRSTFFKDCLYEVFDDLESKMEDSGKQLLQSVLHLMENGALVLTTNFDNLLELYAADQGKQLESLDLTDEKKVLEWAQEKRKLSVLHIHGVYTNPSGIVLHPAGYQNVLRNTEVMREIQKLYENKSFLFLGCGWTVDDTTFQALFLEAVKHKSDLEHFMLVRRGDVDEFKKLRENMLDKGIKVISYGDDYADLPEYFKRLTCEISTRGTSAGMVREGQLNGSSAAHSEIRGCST
# UniProt P49366, sequence (P49366 whole entry, looked up): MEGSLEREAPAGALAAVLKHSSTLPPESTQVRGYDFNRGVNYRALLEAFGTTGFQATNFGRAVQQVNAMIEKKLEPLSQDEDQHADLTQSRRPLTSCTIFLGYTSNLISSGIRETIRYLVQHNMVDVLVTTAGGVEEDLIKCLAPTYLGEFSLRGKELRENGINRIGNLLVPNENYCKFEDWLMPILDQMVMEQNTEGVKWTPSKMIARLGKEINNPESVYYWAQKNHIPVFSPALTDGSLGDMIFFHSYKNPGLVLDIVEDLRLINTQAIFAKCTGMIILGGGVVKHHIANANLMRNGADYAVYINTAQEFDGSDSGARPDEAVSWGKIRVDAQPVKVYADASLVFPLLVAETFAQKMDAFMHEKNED
# UniProt Q16850, sequence (Q16850 whole entry, looked up): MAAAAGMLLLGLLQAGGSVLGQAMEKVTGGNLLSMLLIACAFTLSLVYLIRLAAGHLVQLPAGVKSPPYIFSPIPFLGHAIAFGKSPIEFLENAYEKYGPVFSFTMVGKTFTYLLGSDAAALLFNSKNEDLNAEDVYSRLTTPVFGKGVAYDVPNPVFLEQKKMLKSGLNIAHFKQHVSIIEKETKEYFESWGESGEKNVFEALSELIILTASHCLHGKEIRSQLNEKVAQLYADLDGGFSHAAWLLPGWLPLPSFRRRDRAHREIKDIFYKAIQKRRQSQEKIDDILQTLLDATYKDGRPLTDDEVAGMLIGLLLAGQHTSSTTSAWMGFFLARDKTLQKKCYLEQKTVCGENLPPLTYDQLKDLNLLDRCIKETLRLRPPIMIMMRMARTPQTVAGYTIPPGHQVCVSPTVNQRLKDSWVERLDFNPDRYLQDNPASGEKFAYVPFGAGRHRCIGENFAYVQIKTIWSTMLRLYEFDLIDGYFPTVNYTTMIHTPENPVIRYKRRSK
# UniProt Q9NRY5, sequence (Q9NRY5 whole entry, looked up): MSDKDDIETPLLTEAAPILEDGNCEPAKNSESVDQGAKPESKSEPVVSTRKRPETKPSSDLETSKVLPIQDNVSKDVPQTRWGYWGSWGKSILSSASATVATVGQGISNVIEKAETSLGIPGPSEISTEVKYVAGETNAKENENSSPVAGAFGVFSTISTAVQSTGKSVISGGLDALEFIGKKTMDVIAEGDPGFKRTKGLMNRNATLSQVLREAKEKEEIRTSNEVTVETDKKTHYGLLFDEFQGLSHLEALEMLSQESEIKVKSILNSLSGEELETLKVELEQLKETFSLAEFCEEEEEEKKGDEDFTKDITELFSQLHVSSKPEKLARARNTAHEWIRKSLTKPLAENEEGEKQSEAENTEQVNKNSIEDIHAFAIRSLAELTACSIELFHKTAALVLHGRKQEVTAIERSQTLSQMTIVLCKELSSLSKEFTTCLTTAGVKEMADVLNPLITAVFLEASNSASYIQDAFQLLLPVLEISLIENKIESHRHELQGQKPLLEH
Target,log2 fold change [1],log2 fold change [2],log2 fold change [3],log2 fold change [4],log2 fold change [5],log2 fold change [6],log2 fold change [7],log2 fold change [8],log2 fold change [9],log2 fold change [10],log2 fold change [11]
DMXL1 (UniProt Q9Y485),-0.026,-0.075,-0.052,-0.015,0.033,0.069,0.005,0.04,-0.007,-0.071,0.04
CYP51A1 (UniProt Q16850),-0.018,-0.004,0.024,-0.033,-0.045,0.119,0.006,0.001,0.964 (active),-0.112,0.093
DNAAF2 (UniProt Q9NVR5),0.039,0.025,-0.042,-0.044,-0.06,0,-0.034,0.016,-0.003,-0.03,0.051
DPP8 (UniProt Q6V1X1),-0.243,-0.126,-0.04,-0.079,-0.124,-0.021,-0.325 (active),0.063,-0.114,0.219,-0.377 (active)
CTSA (UniProt P10619),0.031,0.092,-0.067,-0.013,0.001,-0.03,-0.005,0.044,-0.023,0.134,0.041
CUEDC2 (UniProt Q9H467),0,-0.105,-0.043,-0.056,-0.009,-0.039,0.096,0.008,-0.055,0.002,0.01
CTSC (UniProt P53634),0.019,-0.015,-0.11,0.086,-0.053,-0.016,0.015,-0.053,-0.057,0.063,-0.047
ECPAS (UniProt Q5VYK3),-0.009,-0.024,-0.169,-0.035,0.073,0.077,0.08,0.071,-0.038,-0.032,-0.025
DBT (UniProt P11182),-0.009,0.003,0.005,-0.021,-0.042,0.006,-0.011,0.027,0.022,-0.093,0.025
E2F4 (UniProt Q16254),0.004,-0.052,-0.105,-0.032,0.016,-0.052,0.067,0.001,0.015,0.005,0.02
EFL1 (UniProt Q7Z2Z2),0.001,-0.023,-0.106,-0.026,0.025,0.071,0.047,0.017,-0.025,-0.023,-0.06
DHPS (UniProt P49366),0.01,0.051,0.014,0.053,-0.045,0.04,0.022,-0.013,0.08,-0.026,-0.003
DDB1 (UniProt Q16531),0.027,-0.025,-0.024,-0.004,-0.022,-0.021,0.02,-0.002,-0.018,-0.03,0.001
ESYT1 isoform 2 (UniProt Q9BSJ8),0.062,0.004,-0.004,-0.044,0.086,0.122,0.033,0.041,0.187,-0.048,0.003
DEGS1 (UniProt O15121),-0.101,0.249,0.086,-0.169,-0.006,0.077,0.109,-0.053,-0.003,-0.063,-0.03
EGLN1 (UniProt Q9GZT9),0.095,-0.016,-0.043,-0.029,-0.009,0.021,0.034,0.024,0.014,-0.178,0
EXOSC10 (UniProt Q01780),-0.49,-0.054,0.014,-0.189,-0.339,0.039,-0.125,0.041,-0.044,0.01,0.1
FAM114A2 (UniProt Q9NRY5),0.023,-0.089,-0.151,-0.062,0.051,0.034,0.05,0.02,-0.016,-0.013,-0.022
FAM118B (UniProt Q9BPY3),-0.034,-0.118,-0.381 (active),-0.027,0.047,0.064,0.052,-0.082,-0.13,-0.078,-0.011
EDC3 (UniProt Q96F86),-0.162,-0.229,-0.119,-0.075,0.07,0.154,0.042,-0.047,-0.068,-0.152,-0.068
DBR1 (UniProt Q9UK59),0.002,-0.017,-0.002,0.052,-0.023,-0.215 (active),0.014,-0.012,-0.004,-0.072,0
DDX4 (UniProt Q9NQI0),-1.13 (active),0.01,0.297,-0.35,-0.405,-0.253,-0.146,0.171,-0.273,-0.194,0.276
CTU1 (UniProt Q7Z7A3),0.038,-0.015,-0.199,-0.142,0.023,0.075,0.049,0.021,0,0.008,0.006
DNAH11 (UniProt Q96DT5),-0.099,-0.064,0.346,0.044,-0.032,-0.24,-0.213,0.197,-0.098,-0.09,0.115
DNAJC19 (UniProt Q96DA6),-0.014,0.004,-0.017,-0.006,0.004,-0.03,0.024,-0.018,0.01,-0.015,0.026
DOHH (UniProt Q9BU89),0.043,0.056,0.278,0.009,-0.106,-0.04,0.017,0.047,0.153,0.283,0.1
EIF4E isoform 2 (UniProt P06730),0.005,0.226,0.059,0.126,-0.073,-0.01,-0.026,0.102,-0.044,0.141,0.062
